Laboratory results as given in PubChem BioAssay.
Values joined by “and” are separate entries in the source; they are usually repeats but may differ in a detail not shown here. Equal values may be shown once. For some of these results: Entries with a potency or affinity are not part of this list. A structure can be active in one record and inactive in another. Active and inactive are the calls of the source.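 The calls were made as follows, unless noted: active = compounds killing one labelled cell type while sparing the other, by normalised counts and ratio limits, not self-fluorescent; inactive = the rest.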

Key:
[1] = differential killing of epithelial or mesenchymal cells, primary screen, imaging, PC-3E GFP, TEM4-18 mCherry, co-culture (AID 1345086); settings: imaging cell counts, at 1 µM; for red/green cell ratio (normalised): actives lie on both sides, counts scaled to control wells, 1 = unselective;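 as to all read-outs here: cells exposed to compound for 72 h before imaging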;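 as to red/green cell ratio (normalised): normalised mesenchymal count divided by normalised epithelial count so high means epithelial killing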
[2] = circadian clock period modulators, cell-based, LOPAC library, luminescence reporter (AID 2774; call rule not given here;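 also: values are relative to mean of DMSO wells on each plate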); settings: circadian reporter cells, at 7 µM, actives lie on both sides
[3] = system: Hepatitis C virus NS3 helicase; assay: HCV NS3 helicase inhibitors, primary screen, biochemical, fluorescence polarization, LOPAC1280 library (AID 687035; in the data active = inhibition above about 37%); settings: Purified HCV NS3 helicase, Cy5-dT15 ssDNA binding fluorescence polarization; stronger effect = higher value; concentration not given here
[4] = Cy5 fluorescence quenching or enhancement artefacts, artefact control for HCV NS3 helicase inhibitor project, biochemical, LOPAC1280 (AID 687037; call rule not given here); settings: Cy5-DNA-NS3h complex fluorescence interference counterscreen
[5] = system: Aerobactin synthetase IucA (Klebsiella pneumoniae); assay: IucA aerobactin synthetase inhibitors, biochemical, Tocris library, absorbance (AID 1345561; call rule not given here;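 also: 100% = enzyme without compound and 0% = no enzyme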); settings: purified IucA enzyme assay, absorbance (OD) read-out; stronger effect = lower value;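 tested at 8 µM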
[6] = sensitizers of A549 cells to miR-34 induction, primary screen, imaging, A549 dox-inducible miR-34, nuclei and caspase counts (AID 1347080;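 active = compounds whose cell count with miR-34 switched on is under 0.7 times the count with it off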); settings: A549 miR-34 inducible, Hoechst nuclei count, 48 h
[7] = viability rescue of complex I mutant cybrids, primary screen, cell-based, galactose medium, ATP luminescence (AID 1645843;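 active = z-score of at least 1.8 in each of two replicates, scored against plate mean and spread of sample wells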;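 also: positive z means more ATP and so rescue of galactose-driven cybrid death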); settings: complex I mutant cybrid cells, 72 h, stronger effect = higher value
[8] = polyglutamine-triggered caspase-3 activation inhibitors, cell-based (AID 1583); settings: polyglutamine-induced caspase-3 activation, cell assay; stronger effect = higher value;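 tested at 10 µM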
[9] = suppressors of polyQ aggregation in yeast, 75Q-TubU reporter (AID 1593); settings: Yeast 75Q polyglutamine aggregation reporter
[10] = rescue of polyQ-huntingtin neuronal dysfunction in worms, whole organism, C. elegans mechanosensory neurons, N-terminal huntingtin (AID 1599); settings: touch response, stronger effect = higher value
[11] = inhibitors of mitochondrial cytochrome c release, biochemical, purified mitochondria (AID 1603); settings: stronger effect = lower value;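 also: mouse liver mitochondria challenged with calcium chloride; signal normalized to the plate average as 100%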
[12] = inhibitors of polyQ protein aggregation (AID 1604); settings: polyglutamine-induced protein aggregation inhibition assay; stronger effect = higher value; tested at 2.5 µM
[13] = enhancers of glutamate uptake in motor neurons, MN-1 cell line (AID 1612); settings: MN-1 motor neuron cells, stronger effect = higher value;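 also: tested at 1 µM final; 0% = mean of DMSO vehicle wells on each plate; positive means more glutamate uptake than control and negative means less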
[14] = suppressors of polyglutamine aggregation in yeast, 75Q-TubH (AID 1616); settings: S. cerevisiae 75Q-TubH polyglutamine aggregation suppression; stronger effect = higher value
[15] = measured here: epithelial PC-3E GFP cell survival
[16] = measured here: mesenchymal TEM4-18 mCherry cell survival
[17] = stronger effect = lower value, cell number ratio, induced over uninduced
[18] = measured here: relative caspase fold change +Dox/-Dox
[19] = measured here: total cells with miR-34 induction, stronger effect = lower value
[20] = measured here: total cells without miR-34 induction

C[C@@H]1C=C2C=C[C@@](C)(O)[C@](C)(C(=O)CCO)[C@H]2[C@@H](O)C1
red/green cell ratio (normalised) [1]: 0.85 (inactive)
normalised cell number [1, 15]: 1.08
normalised cell number [1, 16]: 0.91

COCC1O[C@@H](OC)[C@@H](OCc2ccccc2)[C@@H](OCc2ccccc2)C1O (stereo partly specified)
red/green cell ratio (normalised) [1]: 0.86 (inactive)
normalised cell number [1, 15]: 1.18
normalised cell number [1, 16]: 1.01

CC(C)=CCCC(C)[C@@H]1CC[C@]2(C)C3=C(CC[C@@]12C)C1(C)CC[C@H](O)C(C)(C)C1CC3 (stereo partly specified)
red/green cell ratio (normalised) [1]: 0.9 (inactive)
normalised cell number [1, 15]: 1.09
normalised cell number [1, 16]: 0.98

CC1(C)CC[C@]2(C(=O)O)CC[C@]3(C)C(=CCC4[C@@]5(C)CC[C@H](O)[C@@](C)(CO)C5CC[C@]43C)C2C1 (stereo partly specified)
red/green cell ratio (normalised) [1]: 0.94 (inactive)
normalised cell number [1, 15]: 1.05
normalised cell number [1, 16]: 0.98

C[C@@H]1C[C@H](O)/C=C/[C@H](O)[C@@H](O)CC(=O)O1
red/green cell ratio (normalised) [1]: 0.87 (inactive)
normalised cell number [1, 15]: 1.16
normalised cell number [1, 16]: 1.02

CC(=O)O[C@H]1CC[C@]2(C)C3CC[C@@]4(C)C(CC5O[C@@]6(CCC(C)CO6)[C@@H](C)C54)C3CC[C@@H]2C1 (stereo partly specified)
red/green cell ratio (normalised) [1]: 1.09 (inactive)
normalised cell number [1, 15]: 0.87
normalised cell number [1, 16]: 0.95

O=C(O)C(O)C(O)C(O)C(O)C(=O)O (stereo unspecified)
red/green cell ratio (normalised) [1]: 1.01 (inactive)
normalised cell number [1, 15]: 1.04
normalised cell number [1, 16]: 1.05

COC(=O)[C@@H]1OC(=O)C2OC23[C@@]1(C)CCC1[C@@]2(C)CCC(=O)C(C)(C)C2C[C@@H](OC(C)=O)[C@]13C (stereo partly specified)
red/green cell ratio (normalised) [1]: 1.04 (inactive)
normalised cell number [1, 15]: 1.06
normalised cell number [1, 16]: 1.11

O=C(O)[C@@H](S)[C@@H](S)C(=O)O
red/green cell ratio (normalised) [1]: 1.16 (inactive)
normalised cell number [1, 15]: 0.95
normalised cell number [1, 16]: 1.1

CC1CCC2OC2C/C=C/C(=O)c2c(O)cc(O)cc2CC(=O)O1 (stereo unspecified)
red/green cell ratio (normalised) [1]: 0.83 (inactive)
normalised cell number [1, 15]: 0.88
normalised cell number [1, 16]: 0.73

C=C(C)[C@@H]1CC[C@]2(C)CC[C@]3(C)[C@@H](CCC4[C@@]5(C)CC[C@H](O)C(C)(C)C5CC[C@]43C)C12 (stereo partly specified)
red/green cell ratio (normalised) [1]: 1.12 (inactive)
normalised cell number [1, 15]: 0.95
normalised cell number [1, 16]: 1.07

O=C(O)c1ccccc1Nc1cccc(OCc2ccc3ccccc3n2)c1
period change [2]: -0.125 h (inactive)
inhibition [3]: 0% (inactive)
fluorescence ratio (interference) [4]: 1 (inactive)
red/green cell ratio (normalised) [1]: 0.86 (inactive)
normalised cell number [1, 15]: 1.35
normalised cell number [1, 16]: 1.16
remaining activity [5]: 112% (inactive)
fold change [6, 17]: 0.992 (inactive) and 0.929 (inactive)
fold change [6, 18]: 0.944 and 0.452
cell count [6, 19]: 9820 and 8230
cell count [6, 20]: 9900 and 8860
z-score [7]: 2.17 (active) and -0.695 (inactive)

CC(C)C[C@@H](NC(=O)OCC1c2ccccc2-c2ccccc21)C(=O)O
inhibition [8]: -9.47%
score [9]: -0.27
rescue above control [10]: 2.38
cytochrome c release ratio [11]: 0.77
inhibition of aggregation [12]: -14.3%
glutamate uptake change [13]: 4.64%
aggregation suppression score [14]: 0.0751
red/green cell ratio (normalised) [1]: 0.8 (inactive)
normalised cell number [1, 15]: 1.21
normalised cell number [1, 16]: 0.97
remaining activity [5]: 97.5% (inactive)
fold change [6, 17]: 0.883 (inactive)
fold change [6, 18]: 0.962
cell count [6, 19]: 8270
cell count [6, 20]: 9370
z-score [7]: -0.5 (inactive)
